Most compounds without a hit are left out; they make up all but 3.6% or so of the library.
mHTT CaM bind – mHTT-calmodulin interaction abrogation; inhibition, % at 15 µM; AID 1671202; AlphaScreen His-mHTT/GST-CaM binding, luminescence; 190,000 tested, 3.6% active;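 further: 0% = both proteins with DMSO and 100% = one protein alone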
Pf apPOL inh – Pf-apPOL DNA polymerase inhibition; Recombinant Pf-apPOL, molecular beacon fluorescence, 1.5 h; inhibition, % at 10 µM; 210,000 tested, 0.25% active
Numbers without * were called inactive; i = inactive; . = no result shown. No stated cut-off is given here; in the data, active means inhibition above about 50%; inactive means the rest.

SMILES | mHTT CaM bind | Pf apPOL inh
COC(=O)c1cc(Nc2ccccc2OC)c2cccc(OC)c2n1 | 0.4 | 0.5
Fc1ccccc1C=Nc1ccc(Cl)cc1Cl | 0.0 | -6.0
Cc1ccnc(NC(c2cccc([N+](=O)[O-])c2)c2ccc3cccnc3c2O)c1 (stereo not drawn) | 100.0* | -0.7
Cc1ccc(C)c(N=C2C(=O)Nc3ccc(Br)cc32)c1 | 11.0 | -5.7
CCN(CC)CCC(c1ccc2c(c1)OCO2)c1c(OC)cc(OC)c2c(C)cc(=O)oc12 (stereo not drawn) | 29.9 | -14.3
CC(=O)NC(c1ccco1)c1ccc2cccnc2c1O (stereo not drawn) | 100.0* | -1.8
CC(C)Oc1ccc(CNC(=O)c2cn3c(n2)CCCC3)cc1 | -3.5 | -4.7
COC(=O)Oc1ccc2c(=O)c(Oc3ccc(C)cc3)coc2c1 | 80.0* | 15.8
Cc1ccccc1NC(=O)CC(NCCCCCCN)C(=O)O (stereo not drawn) | 0.4 | 0.5
Cc1ccc2[nH]c3c(cc(NCCO)c4c(=O)c5ccccc5c(=O)c43)oc2c1 | 18.0 | -3.1
N#CC1=C(N)C(C#N)(C#N)C(c2cccc(Oc3ccccc3)c2)C2CCCC=C12 (stereo not drawn) | 50.0* | 4.5
CCN(C)c1cc2c(c3c1ccn3C)C1CCC2C1 (stereo not drawn) | 53.0* | -7.2
Cc1oc(C2CCN(C(=O)Nc3ccc4c(c3)OCO4)CC2)nc1C(=O)N1CCCC1 | -4.7 | -2.3
COc1cc(OC)cc(C(=O)NCC2Cc3cccc(F)c3O2)c1 (stereo not drawn) | -1.5 | 2.4
Cc1ccc(-n2cnc3cc(C(=O)NCc4ccccn4)ccc32)c(C)c1 | 10.0 | 27.6
COc1ccc(Nc2ncnc3c2cnn3-c2ccccc2C)cc1OC | 8.0 | -7.1
O=[N+]([O-])c1cc(CN2CCOCC2)c(O)c2ncccc12 | 100.0* | -45.6
CC(C)C(=O)N1CCCC(c2ccnc(-c3ccc(F)cc3)n2)C1 (stereo not drawn) | 8.7 | -4.0
Cn1nc(-c2nc(C3CC3)no2)c2c1CCN(C(=O)c1ccc(F)cc1)C2 | -1.6 | -7.1
COc1ccc(OCC(=O)Nc2ccccc2I)cc1 | -33.9 | -3.5
Cc1sc(-c2ccn[nH]2)cc1NC(=O)c1cccc(N(C)C)c1 | 86.9* | -2.0
COCCn1cnc2sc(C(=O)Nc3cccc(C(F)(F)F)c3)c(C)c2c1=O | 19.0 | -3.1
COCCNC(=O)C1CCN(Cc2cc3ccccc3n2Cc2cccc(C)c2)CC1 | 60.4* | 5.1
COc1cc(C=Nc2ccc(C)cc2O)ccc1O | 77.0* | -4.1
CCCCCCCCCCCC(=N)OC | . | -7.0
SMILES | mHTT CaM bind | Pf apPOL inh
CC(NC(=O)CCc1c[nH]c2ccccc12)c1ccccc1 (stereo not drawn) | 3.9 | -3.0
O=C1OC(c2ccc(Cl)cc2)=C/C1=C/c1ccc(-c2ccccc2C(=O)O)o1 | 56.0* | -1.3
C#CC1(OCC(O)CN2CCC(C)CC2)CCCCC1 (stereo not drawn) | -0.3 | -9.9
CCC(Sc1nc2ccccc2o1)C(=O)Nc1ccc(Cl)cn1 (stereo not drawn) | -15.6 | -2.1
CC1(C)C(C=C(Cl)Cl)C1C(=O)Nc1cccc(C(=O)O)c1 (stereo not drawn) | -3.0 | -5.6
Cc1cc(NC(=O)c2cc3nc(-c4ccc5c(c4)OCO5)cc(C(F)(F)F)n3n2)no1 | 1.0 | 1.2
CC(NC(=O)c1cn2c(n1)CCCC2)c1ccc(F)cc1 (stereo not drawn) | 10.4 | -8.0
CC(=O)c1ccc(N2CC(C)OC(C)C2)c([N+](=O)[O-])c1 (stereo not drawn) | . | -8.2
Cc1ccc(NC(=O)Cn2ccc3c(=O)[nH]ccc32)c(C)c1 | -4.0 | 21.3
COc1ccc(N2CC(c3nnc(NC(=O)Cc4ccc(F)cc4)o3)CC2=O)cc1 (stereo not drawn) | 72.9* | -1.2
O=C(Nc1ccc(-n2nncc2-c2ccccc2)cc1)c1ccc(S(=O)(=O)N2CCCC2)cc1 | 11.0 | -0.5
COc1ccc(CN2CCc3nc(N4CCCC4)ncc3C2)c(OC)c1 | 98.9* | 0.9
COc1ccc(OC)c(Nc2nc(-c3c(C)nc4ncccn34)cs2)c1 | 81.5* | -7.3
COc1ccc(C)cc1NS(=O)(=O)c1ccc2[nH]c3c(c2c1)CCCC3 | 81.2* | -5.8
CCN1c2ccccc2NC2N=C(OC)C(c3ccccc3)C21 (stereo not drawn) | 41.0 | -2.3
CCCNc1cc(N2CCC(CCC(=O)Nc3ccc4c(c3)OCCO4)CC2)ncn1 | 9.4 | -4.3
O=C(Cc1ccc(F)cc1)N1CCCC(c2ccnc(Nc3ccccc3)n2)C1 (stereo not drawn) | 96.2* | -5.2
O=C(NCCC1CCN(S(=O)(=O)c2ccc(F)cc2)CC1)Nc1ccccc1 | 29.3 | -2.2
COc1ccc(-n2nc3c(c2NC(=O)/C=C/c2ccc(OC)c(OC)c2)CSC3)cc1 | 32.0 | 78.3*
CC(C)C[C@@H](CO)N(Cc1ccccc1)S(=O)(=O)N(Cc1ccccc1)[C@H](CO)CC(C)C | 93.2* | -1.7
O=C(OC1OC2COC(=O)c3cc(O)c(O)c(O)c3-c3c(cc(O)c(O)c3O)C(=O)OC(C2O)C1O)c1cc(O)c(O)c(O)c1 (stereo not drawn) | . | 99.0*
O=C1C(N2CCOCC2)=CC(=NS(=O)(=O)c2ccc(Cl)cc2)c2ccccc21 | 64.0* | -1.7
CC1=C(C#N)c2nc(N)c(C#N)c(C)c2/C1=C/c1ccc(O)cc1 | 64.0* | -4.0
Cc1cc(Sc2cc(C)c(O)c(C(C)(C)C)c2)cc(C(C)(C)C)c1O | 14.9 | .
COc1cc2c(cc1OC)CN(S(=O)(=O)CCNC(=O)c1cc3ccccc3o1)CC2 | 10.3 | -1.6
SMILES | mHTT CaM bind | Pf apPOL inh
COCCn1c(C2CCN(S(=O)(=O)c3ccc(CC(C)C)cc3)C2)nc2ccncc21 (stereo not drawn) | 23.4 | -4.0
NC(=O)C1CCN(S(=O)(=O)c2ccc(C(=O)Nc3nccs3)o2)CC1 | -12.9 | -3.4
NCCN1C(=O)S/C(=C\c2ccc(F)c(Oc3ccccc3)c2)C1=O | 71.0* | -14.4
CC(CC(=O)ON=Cc1ccc(Cl)cc1)S(=O)(=O)c1ccc(Cl)cc1 (stereo not drawn) | . | 34.2
Nc1ccc(-c2nc3ccc(C(=O)c4ccc5nc(-c6ccc(N)cc6)[nH]c5c4)cc3[nH]2)cc1 | 11.0 | -6.9
CC(=O)Oc1ccc(N(C(C)=O)S(=O)(=O)c2ccccc2)cc1 | -4.3 | -2.9
O=C(CC1CCCCC1)N1CCN(c2nnc3c(Cl)cccn23)CC1 | 59.7* | -9.9
CC1=NN(c2ccc(Cl)c(Cl)c2)C(=O)/C1=C/c1ccc(N(C)C)cc1 | 44.0 | 1.4
Cc1cc(C)cc(C(=O)N2CCc3c(c(-c4nc(-c5ccc(F)cc5)no4)nn3C)C2)c1 | 3.4 | 1.3
CCC(C)c1ccc(NC(=O)COc2ccccc2OC)cc1 (stereo not drawn) | -56.6 | -3.4
Cc1ccc(NC2=C([N+](=O)[O-])CS(=O)(=O)C2)cc1 | -3.0 | -5.1

Source: PubChem BioAssay (University of Kansas High Throughput Screening Laboratory)
